CYP2C9 act: CYP2C9 (human) activation; P11712; recombinant CYP2C9, luciferin-H conversion, luminescence; hits give high values; factor 1 = untreated enzyme, 0 = blocked; activation factor at 5 µM; 96,000 tested, 1.4% active;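 active = activation factor of 2 or more for CYP2C9 at a 5 µM dose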;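 also: 0 = sulfaphenazole-blocked wells and 1 = vehicle-only wells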
CYP2C19 inhib: blocks human cytochrome P450 2C19. CYP2C19 Supersomes, luciferin-H EGE luminescence, 30 min. 96,000 tested, 21% active. AID 778. inhibition, % at 5 µM. P33261;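 active = CYP2C19 inhibition above a set limit at 5 µM in the primary screen, cut at about 50% in these data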;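 also: plate controls were negative control wells for no effect and 2.5 mM tranylcypromine positive control for full effect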
CYP2C19 act: increases human CYP2C19 enzyme activity; activation factor at 5 µM; P33261; recombinant CYP2C19, luciferin-H EGE luminescence; hits give high values; 0 = fully inhibited enzyme, 1 = untreated enzyme; 96,000 tested, under 10 active;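 active = activation factor of at least 2 at 5 µM in the primary screen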;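 also: 0 = wells with 2.5 mM tranylcypromine and 1 = vehicle-only wells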
CYP2C9 inh: inhibitors of human CYP2C9. P11712. CYP2C9 Supersomes, luciferin-H conversion, luminescence. inhibition, % at 5 µM. 96,000 tested, 20% active;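 active = blocking of liver enzyme CYP2C9 beyond about 50% at 5 µM, limit read from the data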
Cav3 T inh: inhibitors of human Cav3.2 T-type calcium channel. 100,000 tested, 4% active. O95180. Cav3.2-expressing cells, Fluo-4 calcium fluorescence FDSS; hits give low values. B-score at 10 µM;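 active = single-dose well whose peak fluorescence ratio is a statistical outlier from its plate by either plate-standardised score or position-corrected B-score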
The depositor's hits bear a star; x = not tested or not shown. An excerpt weighted towards active compounds, which were near 27% of everything screened.

SMILES	CYP2C9 act	CYP2C19 inhib	CYP2C19 act	CYP2C9 inh	Cav3 T inh
COc1cc(SC)ccc1C(=O)NCc1ccc(C)cc1	1.2	91*	0.1	-17	-1.8
Cc1cccc2[nH]c3c(N4CCC5(CC4)OCCO5)ncnc3c12	0.8	51*	0.5	17	1.5
N#Cc1cn(-c2ccccc2)nc1C(=O)c1ccccc1	1	50*	0.5	0	-0.2
CCOC(=O)/C=C1\SCC(=O)N1CC(O)CN1C(=O)CS/C1=C\C(=O)OCC	1	16	0.8	-2	1.3
O=C(NCc1ccco1)c1ccccc1NS(=O)(=O)c1cccs1	0.3	81*	0.2	72*	0.18
Cc1cc(N2CCCCC2)n2ncc(-c3ccc(Cl)cc3)c2n1	0.4	29	0.7	57*	-0.66
COc1ccc(-c2noc(-c3ccco3)n2)cc1OC	0.9	4	1	7	0.36
Cc1cc(Nc2ccc(F)c(Cl)c2)n2ncnc2n1	1.1	-27	1.3	-6	0.22
CCn1c(COc2ccccc2)nnc1SCC(=O)c1cccc([N+](=O)[O-])c1	0.8	30	0.7	18	-3.4
Cc1ccc(/C(O)=C2/C(=O)C(=O)OC2c2ccc(Cl)cc2)cc1 (configuration not stated)	0.5	-1	1	50	-2.5
COc1ccc(S(=O)(=O)Nc2nnc(C)s2)cc1	0.5	12	0.9	48	1.2
Cc1ccc2c(c1)COc1c3ccc(C(=O)NCCO)cc3nn1-2	x	x	x	x	0.41
CCOc1ccc(CN(C(=O)c2oc3ccccc3c2C)C2CCS(=O)(=O)C2)cc1 (configuration not stated)	0.7	37	0.6	34	-1.7
COC(=O)c1cccc(C23CC4(C2)[C@H](CN(Cc2cccnc2)[C@@H]4c2ccccc2)C3c2ccccc2)c1 (some centres not stated)	x	x	x	x	0.38
CCOC(=O)CCNC(=O)Nc1ccc2nc(C)n(Cc3ccc(Cl)cc3)c(=O)c2c1	0.3	48	0.5	71*	-3
CSc1ccccc1NC(=O)c1ccco1	1	-4	1	2	0.62
CCOC(=O)Cn1c(C)cc(=O)c2ccccc21	1	4	1	-4	0.18
O=C(c1ccc(F)cc1)N1CCN(c2cc(N3CCCCC3)c(F)cc2[N+](=O)[O-])CC1	0.1	95*	0.1	86*	-2
Cc1cccc(-c2noc(Cc3ccc(Cl)cc3)n2)c1	0.4	80*	0.2	56*	0.068
CCc1ccc(C2CC(c3ccc(Cl)cc3)=NNC2=O)cc1 (configuration not stated)	0.6	84*	0.2	40	-2
CCOC(=O)N1CCN(S(=O)(=O)c2ccc(C)cc2)C1c1ccccc1 (configuration not stated)	0.3	91*	0.1	70*	-4.1*
COC(=O)c1c(NC(=O)C2CC2)sc2c1CCCC2	0.7	11	0.9	29	-0.79
NS(=O)(=O)c1ccc(NS(=O)(=O)c2ccc(NC(=O)c3ccc(-c4ccccc4)cc3)cc2)cc1	0.6	-1	1	43	x
CC(C)(C)NC(=O)COc1ccc(CNCc2cccs2)cc1	1	24	0.8	2	0.46
CCOC(=O)/C=C1\SCC(=O)N1CCOc1cccc(Br)c1	0.2	82*	0.2	80*	-4.3*
SMILES	CYP2C9 act	CYP2C19 inhib	CYP2C19 act	CYP2C9 inh	Cav3 T inh
COc1ccc(-c2coc3cc(O)ccc3c2=O)cc1O	x	x	x	x	0.22
Cc1ccnc(SCCn2c(N3CCN(Cc4ccccc4)CC3)nc3c2c(=O)[nH]c(=O)n3C)n1	0.2	83*	0.2	78*	0.76
S=C(N=Nc1ccccc1)NNc1ccccc1	x	x	x	x	-0.016
Cn1c(=O)c2c(nc(Oc3ccc(-c4ccccc4)cc3)n2C)n(C)c1=O	1	1	1	5	-2.7
CC1=CC(=O)C(C(C)C)=C/C1=N/OC(=O)c1cccc([N+](=O)[O-])c1	0.5	16	0.8	53*	2
Cc1cc2cc(CN(Cc3ccco3)S(=O)(=O)c3c(C)ccc4nsnc34)c(=O)[nH]c2cc1C	1	8	0.9	-3	-0.45
COC(=O)/C=C1/S/C(=N/NC(=O)c2ccccc2)NC1=O	0.7	-9	1.1	29	-0.035
Cc1cc(C)c(NC(=O)c2ccc(S(=O)(=O)N3CCOCC3)cc2)c(C)c1	1	-13	1.1	-3	0.74
CCOc1ccccc1C1CC(=O)NC(SCC)=C1C#N (configuration not stated)	0.7	39	0.6	26	2.4
CCCC(C(=O)NCc1ccccc1)N(C(=O)Cn1nnc(-c2cccs2)n1)c1ccc2c(c1)OCCO2 (configuration not stated)	x	x	x	x	0.72
COCC(=O)Nc1cc([N+](=O)[O-])ccc1C	0.9	0	1	9	-0.01
NC(=O)Cn1nnc(-c2ccccc2NC(=O)c2cnccn2)n1	0.9	-11	1.1	9	1.7
O=C(CSc1n[nH]c(-c2ccccc2)n1)Nc1ccc(Br)cn1	x	x	x	x	-0.7
CCCCCOc1ccc(C2C(C(C)=O)=C(C)Nc3ncnn32)cc1OC (configuration not stated)	0.5	15	0.8	54*	x
CS(=O)(=O)c1cc([N+](=O)[O-])c(Sc2nc3ccccc3[nH]2)c([N+](=O)[O-])c1	0.9	69*	0.3	12	0.41
COC(=O)c1cc2c(-c3ccccc3)c(C)c3ccccn3c-2c1C(=O)OC	0.1	67*	0.3	88*	-0.19
O=C(O)CCCC(=O)NS(=O)(=O)c1ccc(Cl)cc1	0.9	-2	1	12	-0.052
CCNC(=O)CCn1nc(-c2ccc(Cl)cc2)c2ccccc2c1=O	0.7	65*	0.3	31	0.27
COc1ccc(CN(C(=O)CN2C(=O)C(C)Oc3ccccc32)C2CCCC2)c(OC)c1 (configuration not stated)	0.1	81*	0.2	88*	-4.4*
O=C(COC(=O)c1cccc(S(=O)(=O)N2CCOCC2)c1)Nc1ccc2c(c1)OCO2	0.4	70*	0.3	61*	0.35
COc1ccccc1-c1nnc(SCC(=O)Nc2nc(-c3ccccc3)cs2)n1C	0	91*	0.1	98*	-6.6*
Cc1cccc(C(=O)N2c3ccccc3C(=O)OC2c2ccc3c(c2)OCO3)c1 (configuration not stated)	0.4	27	0.7	58*	x
Cc1ccc(NC(=S)NC(NC(=O)c2ccccc2C)C(Cl)(Cl)Cl)c(C)c1 (configuration not stated)	0.3	15	0.8	73*	-7.1*
O=[N+]([O-])c1cc2c(cc1/C=N\NS(=O)(=O)c1ccccc1)OCO2	0.2	46	0.5	82*	0.045
N#Cc1nc(-c2ccccc2Cl)oc1NCC1CCCO1 (configuration not stated)	0.4	64*	0.4	64*	x
CC(=O)OCCNc1cc(N2CCN(C)CC2)c2noc3c2c1C(=O)c1ccccc1-3	x	x	x	x	-0.44
CCCCCOC(=O)CSc1nnc(-c2ccccc2)c(=O)[nH]1	0.4	24	0.8	60*	-0.86
Nc1cccc2c1C(=O)N(C(=O)c1ccc(S(=O)(=O)N3CCCCCC3)cc1)C2=O	0.4	29	0.7	57*	-0.11
COc1cc2c(cc1OC)-c1nnc(-c3cccs3)n1C(C)(C)C2	x	x	x	x	-0.19
